# High-throughput results as filed in PubChem.
# IMPase cell inh – membrane-permeable compound that blocks inositol monophosphatase. P97697. CHO-M1 cells, IP1 accumulation, HTRF TR-FRET ratio. inhibition (IP1 accumulation), % at 46.1 µM. 120,000 tested, under 10 active. AID 901; active = well fitted curve in the direction sought with a large enough effect in the signal ratio, not every such curve was filed as active; inconclusive = small, poorly fitted or top-dose-only effect, or a change in a side signal; inactive = no such curve, though single readings can be large or run the other way; the % refers to the signal ratio;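 note: cells stimulated with carbachol in lithium chloride buffer; plate controls were DMSO basal wells for no effect and reference inhibitor wells for full effect; higher means more IMPase inhibition seen as more IP1 and lower FRET ratio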
# Target sequence (P97697 whole entry, looked up): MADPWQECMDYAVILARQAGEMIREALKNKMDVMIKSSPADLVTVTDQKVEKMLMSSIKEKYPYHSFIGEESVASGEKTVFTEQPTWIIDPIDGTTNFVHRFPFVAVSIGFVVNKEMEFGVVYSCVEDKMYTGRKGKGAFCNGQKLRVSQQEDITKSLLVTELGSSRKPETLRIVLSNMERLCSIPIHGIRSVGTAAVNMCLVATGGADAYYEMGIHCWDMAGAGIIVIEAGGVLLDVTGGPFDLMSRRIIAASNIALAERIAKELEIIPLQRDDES
#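 Seeded CHO-M1 cells were dosed with compound at up to 46 uM, stimulated with carbachol for 30 min, then lysed in IP-One detection reagents. Higher IP1 lowers the TR-FRET signal.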
# NPSR antag – neuropeptide S receptor (human) antagonism, cAMP; Q6W5P4; CHO-NPSR cells, cAMP TR-FRET, antagonist mode; Potency, µM (titrated, usually from 38.3 µM), for the others: at the highest dose activity change, negative = inhibition, usual class: inhibitors; 1% of 220,000 active; AID 1461; note: potency is the fitted concentration of half-maximal effect; nearly all actives have a fitted effect of over 50% in size
# ALDH1A1 block – blocks purified human ALDH1A1 activity | 7.3% of 220,000 active | Potency, µM (doses to about 75.3 µM), inactives show top-dose activity, negative = inhibition, usual class: inhibitors | P00352 | AID 1030 | Purified ALDH1A1, NADH fluorescence, propionaldehyde substrate; active = well fitted inhibition curve with a large enough effect, not every such curve was filed as active; inconclusive = small, poorly fitted or top-dose-only effect, or another doubt; inactive = no such curve, though single readings can be large or run the other way;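 note: potency is the fitted concentration of half-maximal effect; plate controls were no enzyme wells and a reference inhibitor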
# Target sequence (P00352 whole entry, looked up): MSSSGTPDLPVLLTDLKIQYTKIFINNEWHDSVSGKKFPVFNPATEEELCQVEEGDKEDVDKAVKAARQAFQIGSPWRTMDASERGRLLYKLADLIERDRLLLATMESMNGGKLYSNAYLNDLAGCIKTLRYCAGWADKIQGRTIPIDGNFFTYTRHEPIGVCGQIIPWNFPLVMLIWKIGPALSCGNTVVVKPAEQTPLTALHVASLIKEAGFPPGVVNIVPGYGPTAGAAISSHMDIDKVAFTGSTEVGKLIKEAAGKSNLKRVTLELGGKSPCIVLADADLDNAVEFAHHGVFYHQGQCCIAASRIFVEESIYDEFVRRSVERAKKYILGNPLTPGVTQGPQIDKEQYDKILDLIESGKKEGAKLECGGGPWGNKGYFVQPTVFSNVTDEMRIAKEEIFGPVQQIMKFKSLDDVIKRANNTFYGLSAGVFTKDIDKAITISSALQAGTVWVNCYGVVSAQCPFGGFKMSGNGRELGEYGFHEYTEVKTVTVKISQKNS
# 12-hLO inh – blocks human 12-lipoxygenase activity. P18054. purified 12-hLO, xylenol orange hydroperoxide absorbance. Potency, µM (series often up to 57.1 µM), for inactives: at the highest dose activity change, negative = inhibition, actives largely listed as inhibitors. 0.12% of 150,000 active. AID 1452; note: potency is the fitted concentration of half-maximal effect; nearly all actives have a fitted effect of over 55% in size
#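 Purified human 12hLO (150 nM final) was preincubated with compounds for 15 min at room temperature in 25 mM Hepes pH 7.0, 0.01% Triton X-100, then reacted with 40 uM arachidonic acid for 30 min. Hydroperoxide was detected with ferrous iron/xylenol orange.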
# IMPase Li inh – cell-permeable IMPase inhibitors with lithium potentiation; CHO-M1 cells, IP1 TR-FRET (IP-One), carbachol + lithium; Potency, µM (top dose mostly 59.4 µM), inactives show at the highest dose activity, negative = IMPase inhibition, hits mostly inhibitors; 0.35% of 210,000 active; AID 1457;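 note: IP1 builds up when IMPase is blocked and the TR-FRET signal falls; potency is the fitted concentration of half-maximal effect; plate controls were basal vehicle for no effect and high inhibitor control for full effect; nearly all actives have a fitted effect of over 50% in size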
#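 CHO-M1, 2000 cells/well, 16–30 h culture; cpd + low Li+, 30 min 37C; lysis with d2-IP1/Eu-anti-IP1 Ab, 10 min RT; TR-FRET 665/620 ratio and 620 channel; AC50 via Hill.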
# HPGD block – blocks human HPGD enzyme activity; P15428; purified HPGD, NADH fluorescence kinetic, PGE2 substrate; Potency, µM, for the others: at the top dose activity change, negative = inhibition, most hits filed as inhibitors; 4.3% of 150,000 active; AID 894; active = well fitted inhibition curve with a large enough effect, not every such curve was filed as active; inconclusive = small, poorly fitted or top-dose-only effect, or another doubt; inactive = no such curve, though single readings can be large or run the other way; note: potency is the fitted concentration of half-maximal effect
#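 NADH formation kinetics: reaction with 30 uM PGE2 and 1 mM NAD+ (final), 20 nM enzyme, Tris-HCl pH 8 with Tween 20, after 15 min compound preincubation at room temperature. Fluorescence change, last versus first of five reads.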
# * marks the source's active call; other numbers are inactive results; ? = inconclusive; . = no result given; [ ] = dose if it differs, or a comment. Rows were chosen to be rich in hits. Some 8.9% of all compounds tested hit in one or more screens of this group. Unless noted, calls come from the whole dose curve; as a rule, active = well fitted curve in the direction sought with a large enough effect; inconclusive = small, poorly fitted or top-dose-only effect, or another doubt; inactive = no such curve, though single readings can be large; an effect the other way counts as inactive or inconclusive. Unless noted, % is set by controls: 0 for no effect and ±100 for the full control effect.
SMILES,IMPase cell inh,NPSR antag,ALDH1A1 block,12-hLO inh,IMPase Li inh,HPGD block
COc1ccc(CCCc2n[nH]c(=S)o2)cc1C,.,-18%,8.9µM*,.,1%,.
CC1=NN(C(=O)c2nn(C)cc2Br)C(O)(C(F)(F)F)C1 (centres undefined),.,14%,-3%,-1%,-4%,-12%
CCOc1cnn(-c2cc(Oc3ccc(C)cc3)ncn2)c(=O)c1Cl,-7,-13%[46.1 µM],11µM*,-5%,9%[38.3 µM],-8%
O=C(CCCN1C(=O)c2ccccc2C1=O)NCCC1=CCCCC1,2,6%[46.1 µM],?,3%,10%,?
COc1ccc(NC(=O)CC(c2ccc(F)cc2)c2ccc(OC(C)C)cc2)cc1 (centres undefined),.,-26%,0.2µM*,1%,7%,-4%
CCc1c(O)c2c(c(O)c1C(C)=O)C(=O)c1c(cc(O)c(C(=O)O)c1C(=O)O)C2=O,.,.,7%[13.5 µM],-19%[11.4 µM],-9%,-12%
CCN(CC(=O)Nc1c(C(=O)OC)[nH]c2ccc(C)cc12)c1ccc2c(c1)OCO2,14,-13%[46.1 µM],14µM*,-14%,.,.
O=C(C1CCCCC1)N1CCCC(c2nc3c(nnn3Cc3ccccc3)c(=O)[nH]2)C1 (centres undefined),-8,?,16µM*,-11%,-7%[38.3 µM],14µM*
C=CCNC(=O)c1ccc2nc(-c3ccccc3)c(-c3ccccc3)nc2c1,19,-18%[46.1 µM],?,-2%,-6%[38.3 µM],?
Cc1ccc(NC(=O)COC(=O)/C=C/c2cccc(Cl)c2)cc1S(=O)(=O)N1CCOCC1,5,2%[46.1 µM],-5%,0%,.,.
CCOC(=O)C1CCCN(C(=O)c2ccc(OCC)cc2)C1 (centres undefined),-14,-8%[46.1 µM],-12%,-2%,-2%[38.3 µM],14µM*
Cc1ccc(-c2nnc3ccc(SCC(=O)N4CCCc5ccccc54)nn23)cc1,-11,-7%,?,0%,9%,-13%
COC(=O)c1cn(C)c2ccc(S(=O)(=O)N3CCCC3)cc2c1=O,-9,-7%[46.1 µM],?,-3%,-1%[38.3 µM],8.9µM*
CCOC(=O)c1c(NC(=O)C2C3C=CC(C3)C2C(=O)O)sc2c1CCCC2 (centres undefined),.,-7%,-5%,.,-6%,.
O=C(COc1ccc([N+](=O)[O-])cc1)NCCC1=CCCCC1,.,-3%,10µM*,-3%,11%,-11%
Cc1ccc(NS(=O)(=O)c2ccc(OCC(=O)Nc3cccc([N+](=O)[O-])c3)c(C)c2)cc1,6,?,0%,-11%,17%[38.3 µM],-4%
Cc1nc(SCCOc2ccc(F)cc2)c2ccccc2n1,.,-4%,?,.,15%,.
O=C(N1CCCCC1)N1CCN(C(=O)N(c2ccccc2)c2ccccc2)CC1,0,-7%[46.1 µM],11µM*,-1%,19%[38.3 µM],-1%
C[C@@H](O)C#C[Si](C)(C)c1ccccc1,.,.,-4%,.,5%,3%
Cc1cc(C(=O)Nc2sc3c(c2C#N)CCCCC3)cs1,11,-29%[46.1 µM],?,-6%,?,?
Cc1c(C(=O)OCc2ccccc2)[nH]c2c1C(=O)CC(c1ccco1)C2 (centres undefined),6,?,8.9µM*,-10%,36%[38.3 µM],-28%
COc1ccc2c(c1)S/C(=C\C(=O)c1ccncc1)N2C,12,-29%[46.1 µM],14µM*,?,?,28µM*
COc1ccc2cc(S(=O)(=O)NCCCN3CCOCC3)ccc2c1,-3,?,-2%,-2%,17%[38.3 µM],-16%
CC(C)n1nnnc1SCC(=O)N1CCN(C(=O)c2ccco2)CC1,-4,-5%[46.1 µM],25µM*,-1%,4%,-2%
CCc1c(C)[nH]n(-c2nc(-c3cccc([N+](=O)[O-])c3)cs2)c1=O,.,-11%,14µM*,-4%,19%,-17%
SMILES,IMPase cell inh,NPSR antag,ALDH1A1 block,12-hLO inh,IMPase Li inh,HPGD block
CCOC(=O)C1CCN(S(=O)(=O)c2cccc(-c3cn4cc(Cl)ccc4n3)c2)CC1,12,-24%[46.1 µM],?,6%,11%[38.3 µM],?
O=C1S/C(=C\c2ccccn2)C(=O)N1Cc1ccccc1F,.,-5%,?,4%,0%,4%
CCOc1cc(S(=O)(=O)n2c(C)nc3ccccc32)ccc1F,2,-2%[46.1 µM],5%,1%,31%[38.3 µM],-13%
Cc1cc(C)cc(NC(=O)C2CCCN(c3nc(C)cc(C)n3)C2)c1 (centres undefined),10,-17%[46.1 µM],1%,2%,-3%[38.3 µM],-1%
O=c1c2c(nc3c(-c4ccc(Cl)cc4)c[nH]n13)CCC2,.,-15%,?,.,3%,.
O=C(O)c1cccc(NC(=S)N/N=C/c2cccnc2)c1,.,10%,25µM*,.,-2%,.
Cc1ccc(S(=O)(=O)N2CCN(S(=O)(=O)N3CCOCC3)CC2)c(C)c1,-2,-11%[46.1 µM],13µM*,7%,20%[38.3 µM],-10%
ClC(Cl)(c1nnnn1-c1ccccc1)c1nnnn1-c1ccccc1,.,-3%,1.1µM*,-17%,13%,3.2µM*
N[C@@H](Cc1ccccc1)c1nnc(SCc2ccccc2Cl)o1,2,2%[46.1 µM],?,-1%,7%[38.3 µM],28µM*
CC(C)(C)NC(=O)C(c1ccc(F)cc1)N(CCc1ccccc1)C(=O)c1ccn[nH]1 (centres undefined),.,13%,-6%,.,14%,.
CCc1cc(-c2n[nH]c(=S)n2Cc2ccccc2)cs1,8,-15%[46.1 µM],5.6µM*,-21%,33%[38.3 µM],14µM*
C=C(C)C(=O)c1ccc(OC)cc1,.,.,2%,.,9%,-1%
CC(=O)Nc1sc(N/N=C\c2ccccc2)nc1-c1cccs1,.,2%,?,-8%,6%,-29%
COc1ccc(S(=O)(=O)N2CCC(C(=O)Nc3ccccc3C)CC2)c2cccnc12,2,-30%[46.1 µM],22µM*,3%,-13%[38.3 µM],-18%
COc1ccccc1/C=N/NC(=O)c1ccc(Cn2nc([N+](=O)[O-])cc2C)cc1,.,8%,14µM*,1%,8%,?
Cc1c(C(=O)OCc2ccccc2)nnn1-c1nonc1N,3,-20%[46.1 µM],-9%,-1%,-3%[38.3 µM],-16%
CC(C)OC(=O)/C(=C/c1cccnc1)NC(=O)c1ccccc1,-7,25%,11%,-1%,-6%,4%
CC(C)n1c(O)c(/C=C2\C=Nc3ccccc32)sc1=Nc1ccccc1,7,-15%[46.1 µM],-2%,-8%,23%[38.3 µM],-9%
O=C(Nc1cc2c(=O)n(-c3ccc(Oc4ccccc4)cc3)ccc2oc1=O)c1ccccc1,.,-25%,?,.,?,.
CN(C)c1ccc(/C=N/NC(=O)c2nonc2N)cc1[N+](=O)[O-],.,21%,2µM*,.,7%,.
CCc1cc(-c2n[nH]c(=S)n2-c2ccccc2C)cs1,3,-3%[46.1 µM],8.9µM*,-20%,-8%[38.3 µM],?
COCCn1c(SCC(=O)N2CCCc3ccccc32)nc2ccccc2c1=O,6,?,25µM*,-6%,3%[38.3 µM],-7%
CCN(CC)CC(=O)Nc1cccc(S(=O)(=O)N2CCCC2)c1,.,8%,.,.,.,.
Nc1ncnc(Oc2cccc(C(F)(F)F)c2)c1[N+](=O)[O-],.,0%,0%,.,-7%,.
COc1ccc(OC2C(=O)N(Cc3ccc4c(c3)OCO4)C2c2sccc2C)cc1 (centres undefined),12,-13%[46.1 µM],-9%,0%,25%[38.3 µM],-10%
O=C(Cn1cnc2ccccc21)OCC(=O)N1CCc2ccccc2C1,17,16%[46.1 µM],28µM*,-4%,15%[38.3 µM],-14%
Cc1cc(/C=C2/NC(=O)N(Cc3ccccc3F)C2=O)c(C)n1C(C)C,.,-22%,2µM*,-5%,12%,-26%
CCOC(=O)c1nnn(-c2nonc2N)c1-c1ccccc1,6,-3%[46.1 µM],-6%,-8%,10%[38.3 µM],-6%
O=C(CSc1ncnc2ccccc12)Nc1ccc2c(c1)OCO2,4,-8%[46.1 µM],11µM*,1%,24%[38.3 µM],-7%
